# The supplement of paper PMC8728848
# This excerpt belongs to a sample that is enriched for the strongest signals.
# Assays:
# Assay in all cases: glycan array binding signal (z-score within array); higher = stronger binding
# Settings in all cases: glycan notation: IUPAC condensed, linker removed
# [1] = molecular target: Gal(b1-4)GlcNAc(b1-3)[Gal(b1-4)GlcNAc(b1-6)]GalNAc
# Outline: (§1)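 From the Consortium for Functional Glycomics database, 3228 arrays were curated, keeping only those whose protein sequence was available. Binding is given as a within-array Z-score averaged across arrays sharing a protein sequence and across linkers. Negative Z-scores can be read as non-binding.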
# [2] = molecular target: Gal(b1-4)GlcNAc(b1-6)[Gal(b1-3)]GalNAc
# Outline: as §1
# [3] = molecular target: Gal6S(b1-3)GlcNAc6S
# Outline: as §1
# [4] = molecular target: GalNAc(a1-3)Gal
# Outline: as §1
# [5] = molecular target: GalNAc(a1-3)GalNAc
# Outline: as §1
# [6] = molecular target: GalNAc(a1-3)GalNAc(a1-3)Gal(a1-4)Gal(b1-4)GlcNAc
# Outline: as §1
# [7] = molecular target: GalNAc(a1-3)GalNAc(b1-3)Gal(a1-4)Gal(b1-4)Glc
# Outline: as §1
# [8] = molecular target: GalNAc(b1-3)GalNAc
# Outline: as §1
# [9] = molecular target: GlcA3S(b1-3)Gal(b1-4)GlcNAc(b1-3)Gal(b1-4)Glc
# Outline: as §1
# [10] = molecular target: GlcNAc(b1-2)Man(a1-3)[GlcNAc(b1-4)][GlcNAc(b1-2)Man(a1-6)]Man(b1-4)GlcNAc(b1-4)[Fuc(a1-6)]GlcNAc
# Outline: as §1
# [11] = molecular target: GlcNAc(b1-4)GlcNAc(b1-4)GlcNAc(b1-4)GlcNAc(b1-4)GlcNAc
# Outline: as §1
# [12] = molecular target: GlcNAc(b1-6)Gal(b1-4)GlcNAc
# Outline: as §1
# [13] = molecular target: GlcNAc3Prop(b1-4)GlcNAc
# Outline: as §1
# [14] = molecular target: Kdn(a2-6)Gal(b1-4)GlcNAc
# Outline: as §1
# [15] = molecular target: Man(a1-2)Man(a1-3)[Man(a1-2)Man(a1-6)]Man
# Outline: as §1
# [16] = molecular target: Neu5Ac(a2-3)Gal(b1-3)GalNAc6S
# Outline: as §1
# [17] = molecular target: Neu5Ac(a2-3)Gal(b1-3)GlcNAc(b1-2)Man(a1-3)[Neu5Ac(a2-3)Gal(b1-3)GlcNAc(b1-2)Man(a1-6)]Man(b1-4)GlcNAc(b1-4)GlcNAc
# Outline: as §1
# [18] = molecular target: Neu5Ac(a2-3)Gal(b1-3)GlcNAc6S
# Outline: as §1
# [19] = molecular target: Neu5Ac(a2-3)Gal(b1-3)[Fuc(a1-4)]GlcNAc(b1-3)Gal(b1-4)[Fuc(a1-3)]GlcNAc
# Outline: as §1
# [20] = molecular target: Neu5Ac(a2-3)Gal(b1-4)GlcNAc(b1-2)Man
# Outline: as §1
# [21] = molecular target: Neu5Ac(a2-3)Gal(b1-4)GlcNAc(b1-2)[Neu5Ac(a2-3)Gal(b1-4)GlcNAc(b1-6)]Man(a1-6)[Neu5Ac(a2-3)Gal(b1-4)GlcNAc(b1-2)Man(a1-3)][GlcNAc(b1-4)]Man(b1-4)GlcNAc(b1-4)GlcNAc
# Outline: as §1
# [22] = molecular target: Neu5Ac(a2-3)Gal(b1-4)[Fuc(a1-3)]GlcNAc(b1-3)Gal(b1-4)GlcNAc
# Outline: as §1
# [23] = molecular target: Neu5Ac(a2-3)Gal6S(b1-4)GlcNAc
# Outline: as §1
# [24] = molecular target: Neu5Ac(a2-3)[Neu5Ac(a2-6)]GalNAc
# Outline: as §1
# [25] = molecular target: Neu5Ac(a2-6)Gal(b1-4)GlcNAc(b1-3)Gal(b1-4)GlcNAc(b1-2)Man(a1-3)[Neu5Ac(a2-6)Gal(b1-4)GlcNAc(b1-3)Gal(b1-4)GlcNAc(b1-2)Man(a1-6)]GalNAc
# Outline: as §1
# [26] = molecular target: Neu5Ac(a2-6)GalNAc(b1-4)GlcNAc6S
# Outline: as §1
# [27] = molecular target: Neu5Ac(a2-6)GlcNAc(b1-4)GlcNAc
# Outline: as §1
# [28] = molecular target: Neu5Ac(a2-8)Neu5Ac(a2-3)Gal(b1-4)GlcNAc
# Outline: as §1
binder,measurement,setting,value
"HPA (Helix pomatia), Q2F1K8 (protein) MQAFYSGLLLLCVVAFAAAQRVQSGKIDCGNDAGWAKVPSDDPGRDNTRELAKNITFASPYCRPPVVLLSITQLDVEQSQNLRVIARLYSVSPTGFKASCYTWHNTKVYSMSISWISIENY",glycan array binding signal (z-score),[1],-0.304
same,glycan array binding signal (z-score),[2],-0.255
same,glycan array binding signal (z-score),[3],-0.301
same,glycan array binding signal (z-score),[4],2.85
same,glycan array binding signal (z-score),[5],3.28
same,glycan array binding signal (z-score),[6],3.71
same,glycan array binding signal (z-score),[7],7.34
same,glycan array binding signal (z-score),[8],0.839
same,glycan array binding signal (z-score),[9],-0.351
same,glycan array binding signal (z-score),[10],-0.214
same,glycan array binding signal (z-score),[11],-0.314
same,glycan array binding signal (z-score),[12],-0.35
same,glycan array binding signal (z-score),[13],-0.979
same,glycan array binding signal (z-score),[14],-0.242
same,glycan array binding signal (z-score),[15],-0.231
same,glycan array binding signal (z-score),[16],-0.272
same,glycan array binding signal (z-score),[17],-0.195
same,glycan array binding signal (z-score),[18],-0.281
same,glycan array binding signal (z-score),[19],-0.105
same,glycan array binding signal (z-score),[20],-0.116
same,glycan array binding signal (z-score),[21],-0.361
same,glycan array binding signal (z-score),[22],0.04
same,glycan array binding signal (z-score),[23],-0.242
same,glycan array binding signal (z-score),[24],-0.294
same,glycan array binding signal (z-score),[25],0.201
same,glycan array binding signal (z-score),[26],-0.275
same,glycan array binding signal (z-score),[27],-0.359
same,glycan array binding signal (z-score),[28],-0.323
